NPR1 activator: GC-A (human) enzyme activation | P16066 | HEK293 GC-A cells, cGMP TR-FRET, EC30 ANP; 0% at EC30 ANP, 100% saturating ANP | activation, % at 10 µM | 370,000 tested, 0.14% active; in the data active = activation above about 40%
PfM18AAP inh: blocks P. falciparum M18 aspartyl aminopeptidase | recombinant PfM18AAP, H-Glu-NHMec fluorogenic cleavage | inhibition, % at 7.35 µM | 290,000 tested, 1.2% active | AID 1822;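 active = inhibition above the campaign mean inhibition over all tested compounds plus 3 SD, cut at about 28% in these data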;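 note: 0% = plate median of test compound wells and 100% = 2 mM ZnCl2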
Rce1 inhib: yeast Ras-converting enzyme inhibition | 290,000 tested, 0.27% active | calls only | yeast membranes, quenched prenylated peptide cleavage fluorescence | AID 2563 | Q03530;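 active = fall in fluorescence gain of 50% or more versus controls, with final raw signal at or below 3038400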;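 note: plate controls were neutral control wells for no effect and wells lacking membranes for full effect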
GC-B act: GC-B (human) receptor activation; P20594; activation, % at 10 µM; AID 1920062; HEK293-GC-B cells, CNP EC30, cGMP TR-FRET; 0% at EC30 CNP, 100% saturating CNP; 370,000 tested, 0.11% active;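 active = activation at 10 µM reaching about 35% in either raw or pattern-adjusted values, limit read from the data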
PLCg1 inh: inhibitors of human phospholipase C gamma1; AID 720700; inhibition, % at 12.2 µM; 370,000 tested, 0.84% active; purified PLC-gamma1, fluorogenic substrate, fluorescence; in the data active = inhibition above about 9.5%
PLC-beta3 inh: blocks human PLC-beta3 enzyme activity; Q01970; Purified PLC-beta3, fluorogenic substrate, fluorescence; inhibition, % at 12.2 µM; 370,000 tested, 0.18% active; AID 720704; in the data active = inhibition above about 11%;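 note: 0% = median of compound wells on plate and 100% = full blocker control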
The depositor's hits bear a star; i = inactive; ? = inconclusive; nt = no result given; + = active, no number. This is a sample that favours compounds with a hit; in the whole collection about 2.2% have one here.

SMILES	NPR1 activator	PfM18AAP inh	Rce1 inhib	GC-B act	PLCg1 inh	PLC-beta3 inh
Cc1csc(NC(=O)c2ccc(COc3cccc(Cl)c3)o2)n1	40	nt	nt	41*	-10	-28
CCN(CC)CCN(C(=O)c1ccc2ccccc2c1)c1nc2ccc(F)cc2s1	2	-5	+	-8	1	-8
NNc1nc2c(-c3ccc(F)cc3)nnn2c2ccccc12	12	30*	i	5	-120	-171
O=C(Oc1ccc(C(=S)N2CCOCC2)cc1)c1ccccc1F	-2	29*	i	4	0	-1
COC(=O)c1cc(/C=C/c2ccccc2)on1	59*	4	i	6	-26	-36
CC(COc1cccc(Br)c1)CN1CCC(C(O)(c2ccccc2)c2ccccc2)CC1 (stereo not given)	-13	nt	nt	3	4	-7
COc1ccc(C2C=C(c3ccc(C)cc3)Nc3ncnn32)cc1 (stereo not given)	11	16	i	-8	i	i
O=C(C1CCCN(S(=O)(=O)c2cccs2)C1)N1CCN(Cc2ccccc2)CC1 (stereo not given)	3	nt	nt	6	1	-2
COc1ccc(C/C(C)=N/Nc2nc(C)cc(=O)[nH]2)cc1	0	31*	i	-1	1	-5
c1ccc(-n2nnnc2SCc2cn3ccccc3n2)cc1	-4	-9	i	1	0	-2
CCOC(=O)c1cc(-c2ccc(F)cc2)nc2c1c(=O)[nH]c(=O)n2Cc1ccccc1	37	-5	?	43*	-1	-5
CCc1ccc(S(=O)(=O)/N=C2/C=C(Sc3ncn[nH]3)C(=O)c3ccccc32)cc1	nt	47*	nt	nt	nt	nt
CC1=NN(c2ccccc2)C(=O)C1N=Nc1ccc(C)cc1 (stereo not given)	nt	-7	i	nt	nt	nt
Cc1cccc(CNC(=O)NC2CCCCN(Cc3cccc(Cl)c3)C2=O)c1 (stereo not given)	-4	nt	nt	3	-1	0
COc1ccc(-c2nnc(SCC(=O)Nc3ccc4cn[nH]c4c3)n2Cc2ccco2)cc1	-1	nt	nt	-4	-3	-2
COc1ccc(C2=NN(C(=O)CCC(=O)O)C(c3cccs3)C2)cc1 (stereo not given)	0	-4	+	1	-27	-37
Oc1ccc(-c2cn3cc(C(F)(F)F)ccc3n2)cc1	3	2	+	-2	-289	-349
NC1=NC(=O)/C(=C\c2ccc(-c3ccc(Cl)cc3)o2)S1	33	4	i	38*	-97	-135
O=C(c1cccnc1Cl)N1CCC(Oc2cccnc2)CC1	2	nt	nt	1	1	-2
CN[C@H]1C[C@H]2c3cc(-c4ccccc4C)ccc3CCN2C[C@H]1[C@H](C)O	-6	nt	nt	-1	-22	-31
Oc1ccc(C[C@@H]2CNCCN2CCc2cccc3ccccc23)cc1	-2	nt	i	-8	0	1
CCN(CC)CCNC(=O)c1cc2c(-c3ccc(Cl)cc3)nn(C)c2s1	-12	5	i	-31	-128	-156
COn1c(-n2nc(C)cc2C)nc2ccccc2c1=O	2	13	i	2	-1	0
N#CC1=C(N)Oc2cc(N)ccc2C1c1cccc(F)c1 (stereo not given)	43*	-1	i	-2	-75	-76
c1ccc2c(C3=NNC(=NC4CCCCC4)SC3)c[nH]c2c1	1	-7	i	1	-14	-17
SMILES	NPR1 activator	PfM18AAP inh	Rce1 inhib	GC-B act	PLCg1 inh	PLC-beta3 inh
CCOC(=O)[C@]12CCCC3=C1N(CCC3)C(=O)[C@@H](CC(=O)NCc1cccc3ccccc13)C2	-5	nt	nt	-10	0	2
CC(C)C[C@H]1COc2cc(Br)ccc2S(=O)(=O)N1Cc1cn(CCC2OCCO2)nn1	2	nt	nt	3	7	2
COC(=O)[C@]12C[C@H](CC(=O)NCc3ccccc3)C(=O)N(CCc3ccc(OC)c(OC)c3)C1=C[C@H](COCc1ccccc1)O[C@@H]2C	1	nt	nt	-4	-3	-3
CCCCCCSc1cc(-c2nc3cc(C)ccn3c2NCCCC)ccc1OC	8	nt	+	2	i	i
CC(=O)Nc1c(-c2ccc(C(F)(F)F)cc2)nc2ncccn12	3	nt	nt	-2	i	i
CCCN(CCC)CCNC(=O)c1cc2c(-c3ccccc3F)nn(C)c2s1	-21	-5	+	-14	-52	-71
O=C1CCS/C(=N\N=C\c2ccc(Cl)cc2Cl)N1	56*	24	i	-5	2	-5
O=[N+]([O-])c1cnccc1Nc1ccccc1	-3	-3	i	3	1	4
CO[C@H]([C@H](C)/C=C/N(C)C=O)[C@@H](C)C(=O)CC[C@H](C)[C@H](O)[C@H](C)[C@H]1OC(=O)/C=C/C(C)=C/C[C@H](O)C[C@@H]2C=CC[C@@H](C[C@H](OC)C(C)(O)[C@@H](OC)C[C@@H](OC)[C@@H]1C)O2 (stereo not given in full)	-28	nt	nt	-31	0	3
COCCCNC(=O)c1cc2c(-c3cccc(OC)c3)nn(C)c2s1	0	-6	+	-2	-142	-195
COc1cc(CN2CCCC(C)C2)ccc1OCc1ccccc1 (stereo not given)	4	-5	i	4	5	-3
CC(C)N1CCN(Cc2ccc(Oc3ncccn3)cc2)CC1CCO (stereo not given)	0	7	+	0	4	0
CC(=O)c1ccc(NC(=O)CC2Nc3cccc4cccc(c34)NC2=O)cc1 (stereo not given)	0	29*	i	0	-20	-27
CCn1c(=O)n(CC(=O)N2CCCN(Cc3ccccc3)CC2)c(=O)c2ccccc21	1	nt	nt	-5	2	1
CCCCCN1CCCCC(NC(=O)c2cccc(F)c2)C1=O (stereo not given)	-2	nt	nt	2	-1	1
O=C(C1CCCC1)N1CCCC(Nc2ccc(F)cc2)C1 (stereo not given)	0	3	i	-1	-1	-4
CCOCCCNC(=O)C1(O)c2ccccc2NC(=O)N1c1ccc(C)c(C)c1 (stereo not given)	0	-5	i	4	7	3
O=C(O)c1ccccc1C(=O)c1cccc2c(Br)cccc12	58*	nt	nt	26	0	0
CCN1C(=O)/C(=C/C=C2/Sc3ccc4ccccc4c3N2CCO)SC1=S	2	50*	i	3	1	-4
O=c1nc(N/N=C/c2ccccn2)cn[nH]1	0	49*	nt	-3	4	2
COc1ccc(-c2nc3cnccn3c2Nc2ccc3c(c2)OCO3)cc1	52*	5	i	47*	-38	-51
Cc1cc(Oc2cccnc2)ccc1NC(=O)Cc1cn(C)c2ccccc12	-5	nt	nt	-5	-3	-8
Cc1ccccc1CSc1nc2[nH]ncc2c(=O)[nH]1	-3	31*	i	7	0	-4

Compound activity (PubChem)
